Source: PubChem BioAssay
Most compounds without a hit are left out; they make up all but 2.5% or so of the library.
Anesthetic bind: qHTS Assay for Identification of Novel General Anesthetics; Potency, µM (top dose mostly 77.5 µM), for the others: at the top dose activity change, negative = displacement, usual class: inhibitors; 0.074% of 350,000 active; apoferritin/1-aminoanthracene competitive binding, fluorescence; Ferritin light chain (Equus caballus), P02791; active = well fitted inhibition curve with a large enough effect; inconclusive = small, poorly fitted or top-dose-only effect; inactive = no such curve, though single readings can be large or run the other way; note: potency is the fitted concentration of half-maximal effect; % is set by controls: 0 for no effect and ±100 for the full control effect; nearly all actives have a fitted effect of over 20% in size
Target sequence (P02791 2-175 limits assumed): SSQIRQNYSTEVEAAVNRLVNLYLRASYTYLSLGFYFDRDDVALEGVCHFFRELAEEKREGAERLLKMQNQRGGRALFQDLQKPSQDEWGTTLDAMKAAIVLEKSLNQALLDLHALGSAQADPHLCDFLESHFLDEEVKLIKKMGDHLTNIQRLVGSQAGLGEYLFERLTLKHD
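Read-out: endpoint 1-AMA fluorescence, excitation 380 nm and emission 535 nm, after compounds sit 10 min at room temperature with 10 uM horse-spleen apoferritin in 50% saturated 1-AMA/PBS. Values come from four-parameter Hill fits.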
D2 antagonist: HTS Assay for Allosteric Antagonists of the Human D2 Dopamine Receptor: Primary Screen for Antagonists; D(2) dopamine receptor (Homo sapiens), P14416; HEK293 TREx D2 cells, calcium flux, dopamine EC80; inhibition, % at 10 µM; 2% of 340,000 active; in the data active = inhibition above about 30%; inactive = below that, where a call was filed; note: 0% is about no effect
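Antagonism is scored as inhibition of an EC80 dopamine-evoked calcium signal in a force-coupled, tetracycline-inducible HEK293 T-REx D2 line, with compound present 180 s before agonist.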
D2 ag-1: Beta-Arrestin HTS for Positive Allosteric Modulators of the Human D2 Dopamine Receptor: Agonists | D(2) dopamine receptor (Homo sapiens), P14416 | DiscoveRx PathHunter D2 beta-arrestin, luminescence, 90 min; 100% = 57 uM dopamine signal | activation, % (concentration not given with the values) | 0.084% of 360,000 active; in the data active = activation above about 40%; inconclusive = between about 15% and that limit
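Agonist mode: compounds alone added to overnight-plated D2 PathHunter cells for 90 min at 37 C, with 57 uM final dopamine (EC100) defining full response. Beta-arrestin recruitment detected by chemiluminescent reagent, read after 1 h at ambient temperature.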
D2 PAM-1: Beta-Arrestin HTS for Positive Allosteric Modulators of the Human D2 Dopamine Receptor: Potentiators | D(2) dopamine receptor (Homo sapiens), P14416 | DiscoveRx D2 beta-arrestin cells, luminescence, 90 min; 100% = 57 uM dopamine signal | potentiation, % (concentration not given with the values) | 0.23% of 360,000 active | AID 624464, 2012; in the data active = potentiation above about 50%; inconclusive = mostly about 30% to 49%
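D2 cells co-treated with compound plus 50 nM dopamine (EC20) for 90 min at 37 deg C to detect potentiation. Beta-arrestin recruitment was read as enzyme-fragment luminescence after 1 h at ambient temperature. Full response was set by 57 uM dopamine.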
D2 PAM-2: HTS Assay for Positive Allosteric Modulators of the Human D2 Dopamine Receptor: Primary Screen for Potentiators | HEK293 T-REx D2, calcium flux, EC20 dopamine potentiation | 0.34% of 340,000 active | D(2) dopamine receptor (Homo sapiens), P14416 | potentiation, % at 10 µM;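 active = potentiation over 3 SD above the plate norm, cut at about 30% in these data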; note: 0% is about no effect
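Tetracycline-induced HEK293 T-REx cells force-coupled to calcium signalling expressed D2; compounds were pin-added after a 10 s baseline, read kinetically 180 s, then an EC20 dopamine challenge followed with a further 180 s calcium read.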
D2 ag-2: HTS Assay for Allosteric Agonists of the Human D2 Dopamine Receptor: Primary Screen for Agonists; D(2) dopamine receptor (Homo sapiens), P14416; HEK293 T-REx D2 cells, calcium flux agonist mode; activation, % at 2 µM; 0.53% of 340,000 active; AID 485358, 2010;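 active = activation over 3 SD above normal in the single-dose calcium agonist read, cut at about 30% in these data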; note: 0% is about no effect
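Agonism is scored from calcium flux in a force-coupled, inducible HEK293 cell line expressing D2, read kinetically for 180 s after compound addition against dopamine controls.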
Active calls of the source: *; ? = inconclusive; . = no result shown.

SMILES	Anesthetic bind	D2 antagonist	D2 ag-1	D2 PAM-1	D2 PAM-2	D2 ag-2
O=C(CSCCO)Nc1ccc(C2CCCCC2)cc1	7.08µM*	7.5	-0.6	-2.3	18.1	0.7
CC(=O)N(CCC1(C(C)C)CCOC(C)(C)C1)Cc1ccco1 (stereo unspecified)	-13.2%	38.4*	0.1	7.4	9.3	0.5
Oc1nc(Nc2ccc(F)cc2)sc1/C=C1\C=Nc2ccccc21	-4.3%	9.0	-0.4	-17.2	-7.0	-0.6
CCCn1c(SCC(=O)N2CCc3ccccc32)nnc1-c1ccco1	-13.2%	-9.6	-2.7	-8.1	1.5	1.1
C/C(=N\NC(=O)c1ccc(C)cc1C)c1ccc2c(c1)Nc1ccccc1S2	-9.7%	0.5	?	77.9*	-1.7	1.4
Cc1ccc(NC(=O)Cc2ccsc2)cc1Cl	?	5.1	0.4	-5.2	-7.9	-0.7
Cn1c(SCC(=O)NCc2ccc(F)cc2)ncc(C(=O)Nc2ccccc2)c1=O	.	32.1*	-4.5	-33.1	9.0	-0.2
O=C(CSc1nnc(NC(=O)c2c(F)cccc2F)s1)NCC1CCCO1 (stereo unspecified)	.	73.8*	0.9	8.8	-12.7	0.9
COc1ccccc1N1CCN(Cc2cccc(OC)c2OC)CC1	4.2%	71.3*	-2.4	-45.3	-14.2	-1.0
COc1ccc2[nH]cc(C(O)CN3CCN(c4ccccc4F)CC3)c2c1 (stereo unspecified)	-0.4%	33.3*	-3.1	-16.0	-12.8	12.9
CC1CCN(CCCCOc2ccc(F)cc2)CC1	-0.9%	44.2*	1.4	-11.5	-14.1	0.8
CC(=O)N1CCOc2ccc(S(=O)(=O)N3CCC(C(=O)Nc4cc(C)cc(C)c4)CC3)cc21	-4.6%	52.0*	-1.7	-23.4	-12.3	-0.8
Cc1ccnc(N2C(=O)c3cccc4c([N+](=O)[O-])ccc(c34)C2=O)c1	0.8%	6.4	8.8	51.4*	-5.1	2.2
O=C(NNC(=O)c1ccc(NC(=O)c2ccccc2)cc1)c1ccc(F)cc1	-2.6%	-2.9	1.3	-2.7	4.9	-0.6
Cc1ccc(S(=O)(=O)N2C[C@@H]3[C@H]4CC[C@H](C4)[C@@H]3[C@@H](C)[C@@H]2c2ccco2)cc1	.	.	-2.2	.	.	.
COc1ccc(/C=C2\CCCC3C2=NN(C(=O)CSc2ncn[nH]2)C3c2ccc(OC)cc2)cc1 (stereo unspecified)	53.3%	4.5	6.1	-8.5	-16.4	-0.3
Nc1cc(C(=O)OCC(=O)Nc2ccc(N3CCOCC3)cc2)ccc1Cl	.	48.0*	-1.9	-2.2	-6.2	-0.8
Cc1ccc(C(C)C)c(OCCCN2CCc3ccccc3C2)c1	-14.2%	30.5*	-3.2	-72.2	-29.4	-0.3
Cc1ccc(/C=N/NC(=O)c2ccc3ccccc3c2)s1	-5.6%	-3.6	-2.1	-13.6	-4.4	-0.2
CCN(CC)S(=O)(=O)c1ccc(C(=O)N2CCN(CCN3C(=O)c4cccc5cccc(c45)C3=O)CC2)cc1	-2.4%	1.2	.	.	5.7	1.3
CC(=O)N1CCN(Cc2nc3cc([N+](=O)[O-])ccc3n2C)CC1	1.7%	.	0.4	-6.4	.	.
O=C1CC(C(=O)N2CCN(c3ccccc3O)CC2)CN1Cc1ccccc1 (stereo unspecified)	.	0.3	-3.7	-6.9	10.2	0.7
CC12CN3CC(C)(CN(C1)C3c1ccc(Br)cc1O)C2 (stereo unspecified)	?	36.1*	-2.9	-12.5	-22.1	0.7
Cc1ccccc1N1CCN(Cc2cc3c(cc2[N+](=O)[O-])OCO3)CC1	-12.0%	-20.2	4.7	-40.6	-0.1	0.3
COc1ccc(NC(=O)C2CCCN(c3cc(C)nc4ncnn34)C2)cc1 (stereo unspecified)	-6.0%	30.1*	2.1	3.2	-11.0	0.3
CCNc1ccc2noc3c2c1C(=O)c1ccccc1-3	?	.	10.7	70.3*	.	.
